Source: PubChem BioAssay
Activity calls are given as the source filed them. No rule for the calls is given here.

These compounds were tested against Pantothenate synthetase (Mycobacterium tuberculosis (strain ATCC 25618 / H37Rv)) (UniProt P9WIL5) (assay: Recombinant Mtb pantothenate synthetase (PanC) inhibitors, coupled enzyme, confirmatory (AID 375;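 also: 0% = full reaction with vehicle and 100% = no enzyme background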)). Settings: coupled enzyme assay; at 10 µM, active compounds read high.
Sequence of Pantothenate synthetase (Mycobacterium tuberculosis (strain ATCC 25618 / H37Rv)) (P9WIL5 whole entry, looked up): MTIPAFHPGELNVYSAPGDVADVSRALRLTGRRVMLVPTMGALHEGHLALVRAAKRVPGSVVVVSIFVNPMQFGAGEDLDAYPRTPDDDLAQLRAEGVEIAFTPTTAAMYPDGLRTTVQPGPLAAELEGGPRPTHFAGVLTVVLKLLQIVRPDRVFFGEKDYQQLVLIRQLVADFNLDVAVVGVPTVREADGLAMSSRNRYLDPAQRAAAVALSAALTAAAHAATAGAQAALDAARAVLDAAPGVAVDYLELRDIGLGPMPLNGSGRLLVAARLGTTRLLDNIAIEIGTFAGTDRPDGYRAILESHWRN

Row | SMILES | inhibition
1 | COc1ccc(C2/C(=C(/O)c3ccccc3)C(=O)C(=O)N2c2ncccn2)cc1OC (stereo not given) | 2% (inactive)
2 | CCCCCC(=O)N1CC2(C)CN(C(=O)CCCCC)CC(C)(C1)C2=O | 0% (inactive)
3 | CS(=O)(=O)N1CCCC(C(=O)NCc2ccccc2Cl)C1 (stereo not given) | 0% (inactive)
4 | COc1ccc(CNc2ccc(C(=O)O)cc2)cc1 | 0% (inactive)
5 | CCOC(=O)Nc1ccc(OC)cc1S(=O)(=O)N1CCCCC1 | 0% (inactive)
6 | COC(=O)c1[nH]c(C)c(/C(O)=C2\C(=O)C(=O)N(CCCN3CCOCC3)C2c2ccccn2)c1C (stereo not given) | 8% (inactive)
7 | Cc1ccc(Br)cc1S(=O)(=O)N1CCN(c2ccccc2)CC1 | 0% (inactive)
8 | CC(=O)c1cccc(NC(=O)N2CCCC2C(=O)NCc2ccc(C)cc2)c1 (stereo not given) | 4% (inactive)
9 | C[N+]1=C2CCCCCN2C(O)(c2ccccc2)C1 (stereo not given) | 7% (inactive)
10 | COc1cc(NC(=O)Nc2cccc(C(C)=O)c2)cc(OC)c1OC | 0% (inactive)
11 | COc1ccc(Oc2c(C)oc3cc(OC(=O)N4CCOCC4)ccc3c2=O)cc1 | 3% (inactive)
12 | CCOC(=O)c1sc(NC(=O)c2c(C)nn(Cc3ccccc3)c2C)cc1C | 0% (inactive)
13 | C=C(C)Cn1c(-c2ccccc2)nc2ccccc21 | 0% (inactive)
14 | CCCCCC1CC(CC(C)C(=O)Nc2nncs2)C(=O)O1 (stereo not given) | 9% (inactive)
15 | O=C(c1ccc2snnc2c1)N1CCOCC1 | 3% (inactive)
16 | COCCN(Cc1cc2cc3c(cc2n2nnnc12)OCO3)C(=O)c1ccccc1F | 2% (inactive)
17 | COc1cc2c(cc1NCc1ccccn1)oc1ccccc12 | 0% (inactive)
18 | CCCS(=O)(=O)N1CCC(C(=O)NCCN2CCCC2)CC1 | 0% (inactive)
19 | Cc1ccc(S(=O)(=O)CC2CSc3nnc(C)c(=O)n32)cc1 (stereo not given) | 0% (inactive)
20 | Cn1c(=O)c(=O)n(C)c2cc(S(=O)(=O)Nc3ccc4c(c3)OCCO4)ccc21 | 6% (inactive)

Row | SMILES | inhibition
21 | Cc1cc2ccccc2c(=O)n1CC(=O)Nc1ccc2c(c1)OCO2 | 0% (inactive)
22 | O=C(CN1CCN(c2ccccn2)CC1)N1c2ccccc2CCc2ccccc21 | 0% (inactive)
23 | Cc1cc(NC(=O)CSc2nc3ccccc3n2CC(=O)N2CCCCC2)no1 | 0% (inactive)
24 | O=C(NCc1ccccn1)c1cc(-n2cnnc2)ccc1Cl | 0% (inactive)
25 | CC(=O)Nc1ccc(NC(=O)Cn2cnc3c(cnn3C(C)(C)C)c2=O)cc1 | 3% (inactive)
26 | CC1Cc2nc(SCC(=O)Nc3ccc4c(c3)OCO4)n(-c3ccc(F)cc3)c(=O)c2S1 (stereo not given) | 0% (inactive)
27 | CCOC(=O)c1cc(-c2ccccc2)sc1N | 3% (inactive)
28 | COC(=O)c1ccccc1NC(=O)c1ccc(-c2ccccc2F)o1 | 0% (inactive)
29 | COC(=O)c1[nH]c2ccc(C)cc2c1NC(=O)CN1CCN(C(=O)c2ccccc2)CC1 | 4% (inactive)
30 | CCOC(=O)c1nnc2ccnn2c1N | 0% (inactive)
31 | CCCCC(=O)NCCc1cc2ccc(OC)cc2[nH]c1=O | 0% (inactive)
32 | COCCOC(=O)c1c(C)oc2ccc(NS(=O)(=O)c3ccc(F)cc3)cc12 | 3% (inactive)
33 | COc1ccc(Cc2nc3ccc(S(N)(=O)=O)cc3[nH]2)cc1OC | 0% (inactive)
34 | COc1ccccc1OCCSc1nc2ccccc2c(=O)[nH]1 | 0% (inactive)
35 | Cc1ccc(-n2ncc3c(=O)[nH]c(SC(C)C)nc32)cc1 | 0% (inactive)
36 | Cc1nc2ccccc2c(=O)n1CC(=O)N1CCOCC1 | 2% (inactive)
37 | O=C(c1ccc(-c2cccc(C(F)(F)F)c2)o1)N1CCOCC1 | 0% (inactive)
38 | Cc1cccc(NC(=O)c2oc3c(c2C)C(=O)CC(C)(C)C3)n1 | 9% (inactive)
39 | O=C(O)CCCC(=O)Nc1ccc(Br)cc1C(=O)O | 0% (inactive)
40 | Cc1nnc(SCC(=O)Nc2cc(C(F)(F)F)ccc2N2CCOCC2)o1 | 0% (inactive)
